Bioassay records (PubChem)
PGK inhibitor: qHTS Assay to Find Inhibitors of Phosphoglycerate Kinase; Phosphoglycerate kinase, glycosomal (Trypanosoma brucei brucei), P07378; PGK/GAPDH coupled, Kinase-Glo luminescence, 60 min; Potency, µM (titrated, usually from 57.5 µM), without a hit: at the highest dose activity change, negative = inhibition, usual class: inhibitors; 0.043% of 380,000 active; AID 602233, 2012; note: % is set by controls: 0 for no effect and ±100 for the full control effect; nearly all actives have a fitted effect of over 60% in size
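Luminescent ATP detection (Kinase-Glo Plus) follows a 60-minute room-temperature incubation, with wells lacking PGK as controls. Buffer: 100 mM TEA (pH 7.6), 5 mM MgCl2, 0.01% Tween-20. Coupling enzyme GAPDH (100 nM final) supplies unstable 1,3-BPG in-well.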
Rango complex inh: qHTS Assay for Inhibitors of Rango (Ran-regulated importin-beta cargo) - Importin beta complex formation; 0.031% of 340,000 active; Rango CFP/YFP FRET sensor + importin beta, 45 min; AID 540263, 2011; Potency, µM (series often up to 92.2 µM), for the others: at the top dose inhibition of complex formation; calls by dose curve;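 note: 0% = DMSO wells and 100% = buffer wells lacking importin beta; nearly all actives have a fitted effect of over 15% in size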
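Inhibition scored from the CFP 486 nm/YFP 530 nm FRET ratio 45 min after adding 0.125 microM importin beta to 50 nM Rango biosensor preincubated 5 min with compound (room temperature, PBS with DTT, Tween-20, BSA). No-importin wells as positive control.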
Rango dissoc inh: qHTS Assay for Inhibitors of RanGTP induced Rango (Ran-regulated importin-beta cargo) - Importin beta complex dissociation. AID 540253, 2011. Potency, µM (series often up to 46.1 µM), for the others: at the highest dose activity change, negative = inhibition. Snurportin-1 (Homo sapiens) + GTP-binding nuclear protein Ran (Homo sapiens) + Importin …. 0.071% of 340,000 active. Biochemical FRET Rango-importin beta, RanGTP-induced dissociation; calls by dose curve; note: % of control where 0% means no effect; nearly all actives have a fitted effect of over 45% in size
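Rango FRET biosensor (snurportin-1 IBB flanked by N-terminal EYFP and C-terminal CFP10) at 0.1 uM, with 0.25 uM importin beta in PBS, 1mM DTT, 0.02% Tween-20, 0.1% BSA. 0.6 uM Ran, 2mM GTP and 0.2 uM RCC1 were then added for 45 min at room temperature. Inhibition read as loss of FRET rise.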
PKM2 activator: qHTS Assay for Activators of Human Muscle isoform 2 Pyruvate Kinase. Pyruvate kinase PKM (Homo sapiens), P14618. purified PKM2, Kinase-Glo ATP luminescence, activation; response scale: 0% is enzyme alone, no compound. Potency, µM (top dose mostly 57.5 µM), inactives show at the highest dose activation, actives largely listed as activators. 0.34% of 260,000 active; note: % is set by controls: 0 for no effect and ±100 for the full control effect; nearly all actives have a fitted effect of over 55% in size
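Purified hPK-M2 (>95%) run at intermediate activity with 0.1 mM ADP and 0.5 mM PEP in 50 mM imidazole pH 7.2, KCl, MgCl2; 1 h room temperature. ATP formed read by Kinase-Glo luminescence; normalized to uninhibited and no-enzyme controls.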
ELG1 DNA repair: qHTS screen for small molecules that inhibit ELG1-dependent DNA repair in human embryonic kidney (HEK293T) cells expressing luciferase-tagged ELG1. HEK293T ELG1-luciferase reporter, luminescence, 16 h; DNA damage induced by 5-fluorouridine. Potency, µM (titrated, usually from 46.1 µM), for the others: top-dose activity change, negative = inhibition, usual class: inhibitors. 2.3% of 330,000 active. AID 504467, 2011; note: % is set by controls: 0 for no effect and ±100 for the full control effect; nearly all actives have a fitted effect of over 55% in size
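Step one: seed 2,000 cells per well. Step two: pin-transfer compound or DMSO alongside 5-fluorouridine. Step three: incubate 16 hr, 37 °C, 5% CO2. Step four: add ONE-Glo, wait 30 min, read luminescence.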
Tb PFK inh: qHTS Assay to Find Inhibitors of T. brucei phosphofructokinase | ATP-dependent 6-phosphofructokinase (Trypanosoma brucei brucei), O15648 | T. brucei PFK, ADP-Glo luminescence | Potency, µM (titrated, usually from 57.5 µM), inactives show at the top dose activity, negative = inhibition, actives largely listed as inhibitors | 0.17% of 330,000 active;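 note: 0% = uninhibited 1x PFK enzyme wells and -100% = no-enzyme wells; nearly all actives have a fitted effect of over 60% in size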
Target sequence (O15648 whole entry, looked up): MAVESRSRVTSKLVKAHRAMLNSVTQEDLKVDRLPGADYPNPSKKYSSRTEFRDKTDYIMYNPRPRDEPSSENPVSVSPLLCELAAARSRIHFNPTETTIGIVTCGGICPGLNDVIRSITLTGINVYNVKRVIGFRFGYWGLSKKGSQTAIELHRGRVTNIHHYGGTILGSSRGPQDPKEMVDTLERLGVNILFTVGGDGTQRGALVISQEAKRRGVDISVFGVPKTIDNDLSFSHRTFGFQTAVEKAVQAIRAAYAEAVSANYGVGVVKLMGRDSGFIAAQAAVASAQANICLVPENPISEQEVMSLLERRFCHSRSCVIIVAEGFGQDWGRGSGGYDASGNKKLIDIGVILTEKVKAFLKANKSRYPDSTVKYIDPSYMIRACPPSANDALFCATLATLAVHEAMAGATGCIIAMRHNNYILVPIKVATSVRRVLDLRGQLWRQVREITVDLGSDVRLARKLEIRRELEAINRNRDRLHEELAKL
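Luminescent ADP detection (ADP-Glo, two-step: ATP depletion then ADP-to-ATP conversion for luciferase) reported PFK activity after 45 min room-temperature reaction of 1.25 nM enzyme with 0.5 mM F6P and 0.1 mM ATP at pH 8.0.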
* hit, by the source's call; [ ] = another dose, or the depositor's remark. Compounds with a hit are over-represented: about 2.4% of the library has one in this group of screens. Unless noted, calls come from the whole dose curve; as a rule, active = well fitted curve in the direction sought with a large enough effect; inconclusive = small, poorly fitted or top-dose-only effect, or another doubt; inactive = no such curve, though single readings can be large; an effect the other way counts as inactive or inconclusive. Potency is the fitted concentration of half-maximal effect.

Screening COc1cccc(/C=C2\Sc3ccc(C(=O)NCc4cccnc4)cc3N(C)C2=O)c1 returned PGK inhibitor -3.6%, Rango complex inh 0.0%, Rango dissoc inh -0.1%, PKM2 activator 4.3%, ELG1 DNA repair inconclusive and Tb PFK inh -3.7%.
`CCCCC(=O)N/N=C/c1ccc(-c2ccc([N+](=O)[O-])cc2)o1` gave PGK inhibitor -3.6%, Rango complex inh inconclusive, Rango dissoc inh inconclusive, PKM2 activator -3.4%, ELG1 DNA repair 5.8% and Tb PFK inh 0.6%.
For Cc1ccc(C)c(N2CCN(C(=O)C3CCN(c4nnc(N5CCCC5=O)s4)CC3)CC2)c1 the results were PGK inhibitor -1.5%, Rango complex inh 1.2%, Rango dissoc inh -19.7%, PKM2 activator -19.9%, ELG1 DNA repair 14.6µM* and Tb PFK inh -0.5%.
Screening CCc1cccc(NS(=O)(=O)c2ccc3c(c2)CCC(=O)N3)c1 returned PGK inhibitor 2.8%, Rango complex inh 0.9%, Rango dissoc inh 13.9%, PKM2 activator 2.82µM*, ELG1 DNA repair inconclusive and Tb PFK inh -4.0%.
CCC1(C)Cc2c(sc3nnn(CC(=O)Nc4ccccc4C)c(=O)c23)CO1 (stereo not given) was read as PGK inhibitor inactive, Rango complex inh -1.8%, Rango dissoc inh 0.5%, PKM2 activator 0.3%, ELG1 DNA repair 10.3µM* and Tb PFK inh 3.3%.
`CC/C(=N\NC(=O)c1nnn(-c2nonc2N)c1-c1cccc(OC)c1)c1ccc(C)cc1` gave PGK inhibitor 3.6%, Rango complex inh -1.6%, Rango dissoc inh 0.1%, PKM2 activator -6.4%[0.46 µM], ELG1 DNA repair inconclusive and Tb PFK inh -3.0%.
N#Cc1ccc(CSc2nnc(-c3ccccn3)n2-c2ccccc2)cc1 was read as PGK inhibitor 0.5%, Rango complex inh -3.7%, Rango dissoc inh -3.6%, PKM2 activator 0.0%, ELG1 DNA repair -25.3% and Tb PFK inh -7.1%.
`COc1ccc2oc(C(=O)OCC(=O)N(C)C3CCCCC3)c(C)c2c1` gave PGK inhibitor inactive, Rango complex inh 2.1%, Rango dissoc inh -3.5%, ELG1 DNA repair -6.0% and Tb PFK inh -0.3%.
For CCCC(=O)OCCNc1cc(Sc2nc3ccccc3[nH]2)c2nonc2c1[N+](=O)[O-] the results were PGK inhibitor -9.9%, Rango complex inh -7.3%, Rango dissoc inh inconclusive, PKM2 activator inconclusive, ELG1 DNA repair inconclusive and Tb PFK inh 21.3µM*.
Screening COc1cccc(-n2c([S-])c(C(=O)Nc3ccc(C(F)(F)F)cc3)[n+]3ccccc23)c1 returned PKM2 activator -0.2%, ELG1 DNA repair -14.1% and Tb PFK inh -3.8%.
Screening CCn1c(SCC(=O)Nc2cc3oc4ccccc4c3cc2OC)nnc1-c1cccs1 returned PGK inhibitor -8.0%[11.5 µM], Rango complex inh 0.5%, Rango dissoc inh -5.8%, PKM2 activator -11.6%, ELG1 DNA repair 18.4µM* and Tb PFK inh 7.0%.
Screening COCCCNc1oc(COc2ccc(Cl)cc2Cl)nc1C#N returned PGK inhibitor 1.6%, Rango complex inh inconclusive, Rango dissoc inh inconclusive, PKM2 activator 7.6%, ELG1 DNA repair inconclusive and Tb PFK inh -2.8%.
Cc1ccc(/C(C#N)=C\c2ccc(N3CCOCC3)o2)cc1 was read as Rango complex inh inconclusive, Rango dissoc inh inconclusive, PKM2 activator 2.82µM*, ELG1 DNA repair inconclusive and Tb PFK inh -15.7%.
For CCC(=O)Nc1ccc(Nc2nc(C)c([N+](=O)[O-])c(Nc3ccc(NC(=O)CC)cc3)n2)cc1 the results were PGK inhibitor -10.3%, Rango complex inh -0.7%, Rango dissoc inh 5.3%, PKM2 activator 9.6%, ELG1 DNA repair 11.6µM* and Tb PFK inh 0.8%.
For CC1CCCC(NC(=S)NC(=O)c2ccco2)C1C (stereo not given) the results were PGK inhibitor -6.3%, Rango complex inh -0.1%, Rango dissoc inh -1.1%, ELG1 DNA repair 19.3% and Tb PFK inh -0.5%.
Screening CCOc1ccc(S(=O)(=O)N2CCc3cc(OC)c(OC)cc3C2)cc1 returned PGK inhibitor -4.9%, Rango complex inh 1.7%, Rango dissoc inh -0.5%, PKM2 activator 15.8µM*, ELG1 DNA repair -14.2% and Tb PFK inh 0.6%.
`S=C(NCc1ccc(Cl)cc1)NC1CCN(Cc2ccccc2)CC1` gave PGK inhibitor inactive, Rango complex inh 6.8%, Rango dissoc inh -0.2%, PKM2 activator -23.6%, ELG1 DNA repair 18.3µM* and Tb PFK inh -11.2%.
`COc1ccccc1C(=O)N1CCCC(c2nc(-c3cc(OC)c(OC)c(OC)c3)no2)C1` (stereo not given) gave PGK inhibitor -1.8%, Rango complex inh -2.3%, Rango dissoc inh -0.8%, PKM2 activator 2.5%, ELG1 DNA repair 7.31µM* and Tb PFK inh -2.1%.
Screening COc1ccc(CCNC(=O)CSc2nc3ccccc3nc2Cc2ccc(C)cc2)cc1OC returned PGK inhibitor 9.9%.
CCOC(=O)c1c(NC(=O)CN2CCN(C(=O)c3ccco3)CC2)sc2c1CCCC2 was read as PGK inhibitor -3.3%, Rango complex inh 2.5%, Rango dissoc inh 9.5%, PKM2 activator 2.4%, ELG1 DNA repair 20.6µM* and Tb PFK inh -12.8%.
`N#Cc1cc2ccncc2c2ccccc12` gave PGK inhibitor -3.5%.
`CNC(=O)COC(=O)c1c2c(nc3ccccc13)CCC2` gave PGK inhibitor -2.7%, Rango complex inh 5.4%, Rango dissoc inh -2.0%, PKM2 activator -3.3%, ELG1 DNA repair -6.6% and Tb PFK inh -0.7%.
Screening O=C(O)c1ccc2c(=O)n(-c3ccccc3F)c(=S)[nH]c2c1 returned PGK inhibitor -1.0%, Rango complex inh 1.8%, Rango dissoc inh 8.1%, PKM2 activator 0.4%, ELG1 DNA repair -3.3% and Tb PFK inh -3.2%.
For O=C(C[n+]1cccc2ccccc21)c1ccc(Cl)cc1 the results were PGK inhibitor -2.0%, Rango complex inh inconclusive, Rango dissoc inh -16.5%, ELG1 DNA repair 14.6% and Tb PFK inh 3.8%.
CCCC[C@]12Cc3cc(C#N)ccc3C(O1)c1c(cc(C)n(-c3ccccc3)c1=O)O2 was read as PKM2 activator -2.9%[11.5 µM] and Tb PFK inh 2.2%[11.5 µM].
